This is part of a sample that, as a whole, favours compounds with a hit. Of some 83,000 tested, about 20% had one in any assay.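 Interpretation: 100, growth as untreated; towards 0, rising growth inhibition; 0, no net growth; 0 to -100, cell death. Compounds scoring below 10 were considered active.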 The source made the active and inactive calls.
What follows are compounds tested on A549/ATCC NSCLC (assay: NCI-60 one-dose screen, 48 h (100 = growth as untreated, 0 = no growth, -100 = all killed)). Settings: 10 µM unless noted.

Compound | growth
CN(C(=O)CN1C(=O)/C(=C/c2ccco2)SC1=S)C1CCS(=O)(=O)C1 (stereo unspecified) | 102% (inactive)
O=C(c1ccc(Cl)cc1)C1[C@H](c2ccccc2Cl)[C@@H](c2ccccc2)NC12C(=O)Nc1ccccc12 (stereo partly specified) | 3.68% (active)
Cc1ccc(Nc2nnc(-c3c[nH]c4ccccc34)o2)c(C)c1 | 12.6% (inactive)
Cc1ccccc1NC(=O)c1cccc(NC(=O)CCl)c1 | 59.1% (inactive)
Clc1ccc(CNc2nc(SCCN3CCOCC3)nc3c2cnn3CC(Cl)c2ccc(Br)cc2)cc1 (stereo unspecified) | 23.4% (inactive)
CCc1ccc(SC2c3cc(OC)ccc3Oc3nc(N)c(C#N)c(N)c32)cc1 (stereo unspecified) | -41.2% (active)
O=C(N/N=C/c1ccc(B(O)O)s1)c1[nH]c2ccc(Br)cc2c1-c1ccccc1 | -62.8% (active)
CCN1C(=O)N(CC)C2NNC(Sc3c(C(=O)O)c4ccccc4n(CC(C)C)c3=O)=NC21 (stereo unspecified) | 20.9% (inactive)
COc1ccc(/C=C/c2nc3ccccc3c(=O)n2CC(=O)Nc2ccccc2)cc1 | 27.5% (inactive)
COc1ccc2[nH]c(=O)c(CSc3ccccc3Nc3nccc(-c4ccc5c(c4)OCO5)n3)cc2c1 | 76.3% (inactive)
Cc1ccc(Cl)cc1NC(=O)N/C(N)=N/c1nc2ccccc2s1 | -36.9% (active)
COc1ccc(OC)c(Cn2cc(C#N)c(N)c2C(=O)c2ccc(Br)cc2)c1 | 46.4% (inactive)
Cc1ccc(-c2cc(-c3ccccc3)[nH]c(=O)c2C#N)cc1 | 77.3% (inactive)
Cc1ccc(C(C(=O)NC2CCCCC2)N(Cc2ccccc2Cl)C(=O)c2ccc(CN3CCOCC3)o2)o1 (stereo unspecified) | 98.5% (inactive)
CN(C)c1ccc(/C=C/c2n(Cc3ccc4ccccc4c3)c3ccccc3[n+]2Cc2ccc3ccccc3c2)cc1 | -53.4% (active)
Cc1nn(-c2ccccc2)c2nc(C)n(CC(=O)N/N=C/c3ccccc3O)c(=O)c12 | 26.2% (inactive)
CC1=C(C)C(=O)C(N2CCSCC2)=CC1=O | 99.3% (inactive)
NC(=O)c1ccc(-c2ccc3ncnc(N4CCc5cc(F)c(Cl)cc54)c3c2)cn1 | 63% (inactive)
Cn1ncc2c(N)nc(Oc3ccccc3-c3ccccc3)nc21 | 55.9% (inactive)

Compound | growth
C=CC[n+]1cccc2c3ccccc3ccc21 | 28.1% (inactive)
COc1ccc2nc(NC(=O)c3ccc(N(C)C)cc3)sc2c1 | 54.9% (inactive)
O=C(N/N=C/c1ccoc1)c1[nH]c2ccc(Br)cc2c1-c1ccccc1 | -60.4% (active)
O=C(Nc1ccc(-c2ccc3c(c2)NC(=O)/C3=C\c2ccc[nH]2)cc1)Nc1ccc(Cl)c(C(F)(F)F)c1 | 18% (inactive)
CN1C(=O)/C(=C/c2ccco2)S/C1=N/c1nccs1 | 107% (inactive)
COc1cccc2nc(Nc3cccc(NC(=O)c4ccc(CN5CCN(C)CC5)c(C(F)(F)F)c4)c3)ccc12 | -70.5% (active)
Fc1cccc(CNc2nc(SCCN3CCOCC3)nc3c2cnn3CC(Cl)c2ccc(Br)cc2)c1 (stereo unspecified) | 19.9% (inactive)
CCCCNc1ccc2c3c(cccc13)C(=O)N(c1cccc(-c3nn(-c4ccccc4)cc3-c3nc4ccccc4s3)c1)C2=O | 117% (inactive)
N/C(=N\c1nc2ccccc2s1)NC(=O)Nc1ccccc1[N+](=O)[O-] | 16.8% (inactive)
Cc1ccc(C(=O)Nc2cc(-c3ccncc3)cc(C(F)(F)F)c2)cc1C#Cc1cnc2cccnn12 | 48.6% (inactive)
CCN1C(=O)N(CC)C2NNC(Sc3c(C(=O)O)c4ccccc4n(CCC(C)C)c3=O)=NC21 (stereo unspecified) | 12.4% (inactive)
CC1=C(C(=O)OCc2ccccc2)C(c2ccc(N(C)C)cc2)n2c(nc3ccccc32)N1 (stereo unspecified) | 94.9% (inactive)
COc1cc(/C=C/C(=O)c2cnn(-c3cc(=O)[nH]c4ccc(Br)cc34)c2C)cc(OC)c1OC | 8.86% (active)
S=C(Nc1ccc(OCc2nc3ccc(Cl)cc3[nH]2)cc1)NC1CCCCC1 | 15.6% (inactive)
Nc1nn2c(-c3cc4cc(Br)ccc4oc3=O)ccnc2c1N=Nc1ccc(S(N)(=O)=O)cc1 | 107% (inactive)
CCN(C(=O)CN1C(=O)/C(=C/c2ccco2)SC1=S)C1CCS(=O)(=O)C1 (stereo unspecified) | 102% (inactive)
Cn1cc(Nc2ncnc(-c3ccc(N4CCCC4)c(C#N)c3)n2)cn1 | 83.7% (inactive)
O=C1Nc2ccccc2/C1=C\c1ccc(OCC(=O)c2ccc(Br)cc2)cc1 | 58.4% (inactive)
COc1cc(CNC(=O)C[C@H](C)CCC=C(C)C)ccc1OCc1cn(-c2ccc(Br)cc2)nn1 | 78.6% (inactive)

Each compound was assayed on 786-0 renal in the same assay as above. Settings: 10 µM unless noted.

Compound | growth
CN(C(=O)CN1C(=O)/C(=C/c2ccco2)SC1=S)C1CCS(=O)(=O)C1 (stereo unspecified) | 93.4% (inactive)
O=C(c1ccc(Cl)cc1)C1[C@H](c2ccccc2Cl)[C@@H](c2ccccc2)NC12C(=O)Nc1ccccc12 (stereo partly specified) | -58.4% (active)
Cc1ccc(Nc2nnc(-c3c[nH]c4ccccc34)o2)c(C)c1 | 1.66% (active)
Cc1ccccc1NC(=O)c1cccc(NC(=O)CCl)c1 | 16.6% (inactive)
Clc1ccc(CNc2nc(SCCN3CCOCC3)nc3c2cnn3CC(Cl)c2ccc(Br)cc2)cc1 (stereo unspecified) | 39.6% (inactive)
CCc1ccc(SC2c3cc(OC)ccc3Oc3nc(N)c(C#N)c(N)c32)cc1 (stereo unspecified) | -54.6% (active)
O=C(N/N=C/c1ccc(B(O)O)s1)c1[nH]c2ccc(Br)cc2c1-c1ccccc1 | -66.2% (active)
CCN1C(=O)N(CC)C2NNC(Sc3c(C(=O)O)c4ccccc4n(CC(C)C)c3=O)=NC21 (stereo unspecified) | 26.9% (inactive)
COc1ccc(/C=C/c2nc3ccccc3c(=O)n2CC(=O)Nc2ccccc2)cc1 | -42.6% (active)
COc1ccc2[nH]c(=O)c(CSc3ccccc3Nc3nccc(-c4ccc5c(c4)OCO5)n3)cc2c1 | 90.1% (inactive)
Cc1ccc(Cl)cc1NC(=O)N/C(N)=N/c1nc2ccccc2s1 | -2.48% (active)
COc1ccc(OC)c(Cn2cc(C#N)c(N)c2C(=O)c2ccc(Br)cc2)c1 | 63.9% (inactive)
Cc1ccc(-c2cc(-c3ccccc3)[nH]c(=O)c2C#N)cc1 | 88.4% (inactive)
Cc1ccc(C(C(=O)NC2CCCCC2)N(Cc2ccccc2Cl)C(=O)c2ccc(CN3CCOCC3)o2)o1 (stereo unspecified) | 82.8% (inactive)
CN(C)c1ccc(/C=C/c2n(Cc3ccc4ccccc4c3)c3ccccc3[n+]2Cc2ccc3ccccc3c2)cc1 | -72% (active)
Cc1nn(-c2ccccc2)c2nc(C)n(CC(=O)N/N=C/c3ccccc3O)c(=O)c12 | 18.5% (inactive)
CC1=C(C)C(=O)C(N2CCSCC2)=CC1=O | 99.4% (inactive)
NC(=O)c1ccc(-c2ccc3ncnc(N4CCc5cc(F)c(Cl)cc54)c3c2)cn1 | 66.5% (inactive)
Cn1ncc2c(N)nc(Oc3ccccc3-c3ccccc3)nc21 | 52.6% (inactive)

Compound | growth
C=CC[n+]1cccc2c3ccccc3ccc21 | 66.2% (inactive)
COc1ccc2nc(NC(=O)c3ccc(N(C)C)cc3)sc2c1 | 85% (inactive)
O=C(N/N=C/c1ccoc1)c1[nH]c2ccc(Br)cc2c1-c1ccccc1 | -76.5% (active)
O=C(Nc1ccc(-c2ccc3c(c2)NC(=O)/C3=C\c2ccc[nH]2)cc1)Nc1ccc(Cl)c(C(F)(F)F)c1 | 48.8% (inactive)
CN1C(=O)/C(=C/c2ccco2)S/C1=N/c1nccs1 | 97.6% (inactive)
COc1cccc2nc(Nc3cccc(NC(=O)c4ccc(CN5CCN(C)CC5)c(C(F)(F)F)c4)c3)ccc12 | -81.7% (active)
Fc1cccc(CNc2nc(SCCN3CCOCC3)nc3c2cnn3CC(Cl)c2ccc(Br)cc2)c1 (stereo unspecified) | 20.9% (inactive)
CCCCNc1ccc2c3c(cccc13)C(=O)N(c1cccc(-c3nn(-c4ccccc4)cc3-c3nc4ccccc4s3)c1)C2=O | 101% (inactive)
N/C(=N\c1nc2ccccc2s1)NC(=O)Nc1ccccc1[N+](=O)[O-] | 11% (inactive)
Cc1ccc(C(=O)Nc2cc(-c3ccncc3)cc(C(F)(F)F)c2)cc1C#Cc1cnc2cccnn12 | 46.3% (inactive)
CCN1C(=O)N(CC)C2NNC(Sc3c(C(=O)O)c4ccccc4n(CCC(C)C)c3=O)=NC21 (stereo unspecified) | 16% (inactive)
CC1=C(C(=O)OCc2ccccc2)C(c2ccc(N(C)C)cc2)n2c(nc3ccccc32)N1 (stereo unspecified) | 90.6% (inactive)
COc1cc(/C=C/C(=O)c2cnn(-c3cc(=O)[nH]c4ccc(Br)cc34)c2C)cc(OC)c1OC | -73% (active)
S=C(Nc1ccc(OCc2nc3ccc(Cl)cc3[nH]2)cc1)NC1CCCCC1 | -20.6% (active)
Nc1nn2c(-c3cc4cc(Br)ccc4oc3=O)ccnc2c1N=Nc1ccc(S(N)(=O)=O)cc1 | 86.1% (inactive)
CCN(C(=O)CN1C(=O)/C(=C/c2ccco2)SC1=S)C1CCS(=O)(=O)C1 (stereo unspecified) | 101% (inactive)
Cn1cc(Nc2ncnc(-c3ccc(N4CCCC4)c(C#N)c3)n2)cn1 | 59.8% (inactive)
O=C1Nc2ccccc2/C1=C\c1ccc(OCC(=O)c2ccc(Br)cc2)cc1 | 89.8% (inactive)
COc1cc(CNC(=O)C[C@H](C)CCC=C(C)C)ccc1OCc1cn(-c2ccc(Br)cc2)nn1 | 68.7% (inactive)
